Data on 8 molecules can be found in PubChem BioAssay (NCI).

SMILES strings stand for the structures. Several values for one entry are separate records, joined by “and”; a condition that tells them apart may be missing. Equal entries are not always repeated. This is part of a sample that, as a whole, favours compounds with a hit. Of some 83,000 tested, about 20% had one in any assay.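 Cell lines were cultured in 96-well plates, exposed to a single compound concentration, and assessed for percent growth 48 hours later.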 Activity calls are given as the source filed them. The calls were made as follows: active = growth percent below 10; inactive = the rest.

The test system of this assay is UACC-62 melanoma. The assay is described as follows: NCI-60 one-dose screen, 48 h (100 = growth as untreated, 0 = no growth, -100 = all killed). The note with it: 10 µM unless noted.
Turning to `COC(=O)C(=O)C(C(=O)C(=O)Nc1ccccc1C(=O)OC)c1nc2ccc(C(=O)c3ccccc3)cc2[nH]c1=O` (stereo not drawn), the growth is 54.3% [100 µM] (inactive) and 12.8% [100 µM] (inactive).

Take `CCCn1c2c(c3ccccc3c1=O)C(=O)c1ccccc1-2`: the growth is 63.1% [100 µM] (inactive) and 8.48% [100 µM] (active).

Regarding `O=C1C=C(Nc2ccc(S(=O)(=O)Nc3nccs3)cc2)c2ccccc2C1=O`, the growth is -46.1% [100 µM] (active) and -88.9% [100 µM] (active).

In the case of `C=C1C(=O)OC2/C=C(\CO)C(OC(C)=O)CC(O)/C(C)=C/C(OC(=O)C(C)CC)C12` (stereo not drawn), the growth was -85.5% [100 µM] (active) and -98.8% [100 µM] (active).

`C[C@]12CC[C@@H]3c4cc(Br)c(O)c(Br)c4CC[C@H]3[C@@H]1CC(Br)C2=O` (stereo partly drawn): the growth was -79.5% [100 µM] (active) and -97.9% [100 µM] (active).

As to `CCOc1cc2c(cc1O)/C(=N\N)C[C@@H]1[C@@H]2CC[C@]2(C)[C@@H](O)CC[C@@H]12`, the growth was 17.1% [100 µM] (inactive) and -96.8% [100 µM] (active).

For the molecule `Cc1ccnc2[nH]c(-c3ccc(F)cc3)cc(=O)c12`, the growth is -5.39% [100 µM] (active) and -36.2% [100 µM] (active).

Consider `CCC1CC(C)C(O)/C=C/C=C/CC(C)OC(=O)CC(O)C(OC)C1OC1OC(C)CC(O)(C(C)=O)C1O` (stereo not drawn), for which the growth is 67.6% [100 µM] (inactive) and 33.4% [100 µM] (inactive).
